Bioassay records: PubChem, several laboratories
Only some compounds are listed: those with a hit (about 5.3% of all), similar ones and a draw of the others.
HIF act = HIF pathway transcriptional activation; U2OS HRE-luciferase reporter, luminescence; normalized: DMSO 0%, desferrioxamine 100%; activation, % at 7.5 µM (by protocol); 300,000 tested, 0.32% active;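 active means mean activation of at least 10% of the iron chelator positive control signal, with at least half of replicates also reaching 10%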
ALR inh = inhibitors of human sulfhydryl oxidase ALR; P55789; 290,000 tested, 3.8% active; inhibition, % (concentration not given with the values); purified ALR, DTT oxidation, H2O2 HRP-luminol luminescence;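 active means mean replicate inhibition above about 79%, with every replicate also reaching it, limit read from the data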
Target sequence (P55789 whole entry, looked up): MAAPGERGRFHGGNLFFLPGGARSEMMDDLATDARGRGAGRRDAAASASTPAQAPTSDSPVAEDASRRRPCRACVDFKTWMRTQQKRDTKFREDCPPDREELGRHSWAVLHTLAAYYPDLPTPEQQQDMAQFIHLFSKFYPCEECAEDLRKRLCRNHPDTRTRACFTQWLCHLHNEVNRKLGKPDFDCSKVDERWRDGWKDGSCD
M18AAP inhibitor = blocks P. falciparum M18 aspartyl aminopeptidase; recombinant PfM18AAP, H-Glu-NHMec fluorogenic cleavage; inhibition, % at 7.35 µM; 290,000 tested, 1.2% active; AID 1822;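 active means inhibition above the campaign mean inhibition over all tested compounds plus 3 SD, cut at about 28% in these data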
SUMO Mot1 rescue = blocks SUMOylation pathway, rescuing yeast Mot1-301 growth | S. cerevisiae Mot1-301 growth rescue, ATP luminescence, 38.5C; percent above DMSO median, 100 means doubled | growth rescue, % at 18.8 µM | 320,000 tested, 1% active;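 active means every valid replicate shows activation above 250% relative to neutral control wells; inactive means the rest, any valid replicate at or below 250%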
Hits are given with their value; – = inactive; ? = inconclusive; · = not tested or not shown.

SMILES	HIF act	ALR inh	M18AAP inhibitor	SUMO Mot1 rescue
COc1ccc(C2NC(=O)c3ccccc3O2)cc1OC (configuration not stated)	·	–	–	–
COc1ccc(N2CCN(C(=O)C3CCN(S(=O)(=O)c4ccc(F)cc4)CC3)CC2)cc1	–	–	–	–
COc1ccc(NC(=S)Nc2ncccc2C)cc1OC	–	83	–	–
COc1ccc(N2CCN(CCNS(=O)(=O)c3ccc(C)cc3)CC2)cc1	–	·	–	–
O=[N+]([O-])c1c(C(Cl)Cl)nn(-c2ccccc2)c1N1CCCC1	–	–	–	–
O=C(Nc1cc(S(=O)(=O)Nc2ccc(Cl)cc2)ccc1O)c1ccc(S(=O)(=O)N2CCCCCC2)cc1	–	–	–	–
CCC1CCc2sc(C(=O)NCc3ccccn3)cc2C1 (configuration not stated)	22	–	–	–
CN(CCCNC(=O)CCC(=O)N1CCOc2ccc(Cl)cc21)Cc1ccccc1	–	93.2	–	–
CC(=O)c1ccc(C(=O)N2CCCC(Nc3ccc(C(C)C)cc3)C2)s1 (configuration not stated)	12.5	–	–	–
CCC(=O)Nc1ccc(C(=O)CSc2nnc(-c3ccc(O)cc3)n2CC2CCCO2)cc1OC (configuration not stated)	–	82	–	–
CCCCn1nc(C(=O)Nc2ccccc2N2CCCC2)c2ccccc2c1=O	·	–	·	–
COc1cnn(-c2ccc(C)cc2)c(=O)c1SCc1ccccc1	–	–	–	–
Cc1ccc(C(C(=O)NC(C)(C)C)N(Cc2ccc3c(c2)OCO3)C(=O)c2ccc(CN3CCOCC3)o2)o1 (configuration not stated)	–	–	–	–
COc1ccc(C2=NCCn3nc4ccccc4c32)cc1	·	–	·	–
CCOCCc1c(O)nc(SCC(=O)N2CCOCC2)[nH]c1=O	–	85	–	–
Cc1ccc(NCC(O)C(O)C(O)CO)c(N=Nc2ccccc2)c1C (configuration not stated)	–	98.8	–	–
Cc1ccc(C=Nc2ccc(N(C)C)cc2)o1	–	98	–	–
Nc1nc2nc(-c3cccs3)cc(C(F)(F)F)n2n1	24.2	–	–	–
CCCCCC/C(C)=C1/SC(=S)NC1=O	–	–	–	–
COC(=O)c1cccc(Oc2cccc(C(F)(F)F)c2)n1	–	–	–	–
COc1ccccc1N1CCN(/N=C/c2cccc(OC)c2O)CC1	–	92.8	–	–
Cc1nc2c3ccccc3nc(NNC(=O)CCC(=O)NC3CCCC3)n2n1	–	78.5	–	–
COc1ccc(NC(=O)CSc2nnc(C3CCCCC3)n2N)cc1	–	–	–	–
Nc1cccc(C(=O)Nc2ccco2)c1	–	98	–	–
CC(=O)Nc1cccc(NC(=O)CCc2ccccc2)c1	–	–	–	–
SMILES	HIF act	ALR inh	M18AAP inhibitor	SUMO Mot1 rescue
COc1ccc(-c2nc(CS(=O)CC(=O)NC3CCCc4ccccc43)c(C)o2)cc1OC (configuration not stated)	–	98.9	–	–
CCOC(=O)N1CCC2(CC1)C(C#N)=C(N)Oc1c2c(C)nn1-c1cccc(Cl)c1	–	–	–	–
CCCCCCOc1ccc(/C(C)=N/NC2=NCCN2)cc1[N+](=O)[O-]	–	–	–	–
COc1ccc(CCNC(=O)C2CC(c3ccccc3F)=NO2)cc1 (configuration not stated)	–	–	·	–
CCOC(=O)c1ccc2c(c1)nc(SCC(=O)N1CCCCC1)n2CC	–	–	–	293
O=C(NCc1ccco1)c1sc(=S)n2c1[nH]c(=O)c1ccccc12	–	98	–	–
CN(C)S(=O)(=O)c1ccc(C(=O)NCc2nnc(SCC(=O)c3ccccc3)o2)cc1	–	–	–	–
O=S(=O)(Nc1ccc(N2CCCCC2)cc1)c1ccc(F)cc1	–	98	–	–
CCNc1ccc(S(=O)(=O)N(C)C)cc1NCC(=O)Nc1ccccc1F	–	98.8	–	–
COc1ccc([N+](=O)[O-])c(S(=O)(=O)c2ccc(Cl)cc2)n1	–	75.3	–	–
Cn1c(SCC(=O)NCc2ccco2)nnc1C1CC1	·	·	·	–
COc1ccc(N2CCN(CCNS(=O)(=O)c3cccc4nsnc34)CC2)cc1	·	·	–	·
COc1c2ccoc2nc2c(OC)c(O)ccc12	–	99	–	–
CCc1ccc(-n2cccc2/C=C2/C(=N)N3C(=NC2=O)SN=C3S(C)(=O)=O)cc1	–	–	–	–
CCN(c1ccc(NC(=O)CSCc2c(C)noc2C)cc1)C(C)C	·	99.2	·	–
NC1=NC[C@H](Cc2ccccc2)N1CC1CCCCC1	–	–	·	–
CCC(Sc1nc(C)cc(=O)[nH]1)C(=O)Nc1nc2c(s1)CCCC2 (configuration not stated)	–	–	–	–
CNCC(O)CN(c1ccccc1)c1ccccc1 (configuration not stated)	–	99	–	–
CC(/C=N/n1c(-c2ccc(Cl)cc2)n[nH]c1=S)=C\c1ccco1	–	–	–	–
Cc1ccc(Nc2c(-c3ccccn3)nc3cc(C)ccn23)cc1	91	98	–	·
NC(=O)C1CCN(c2ncc(C(F)(F)F)cc2Cl)CC1	–	·	–	–
COc1ccc(Cl)cc1NC(=O)CN1c2ccccc2CC1C (configuration not stated)	–	–	–	–
CC(=O)Nc1ccc(S(=O)(=O)Nc2ccc(S(=O)(=O)Nc3nccs3)cc2)cc1	22.8	–	–	–
O=C(O)/C=C\C(=O)Nc1ccc(Oc2ccccc2)cc1	–	–	–	–
C/C(=N\Nc1ccccn1)c1ccc(OC(F)F)cc1	–	89	–	–
SMILES	HIF act	ALR inh	M18AAP inhibitor	SUMO Mot1 rescue
Cc1ccc(NC(=O)c2c3c(nc4ccccc24)CCC3)cc1	–	–	–	–
CCC(COC)Oc1cc(NCc2ccccc2)c2ncn(C(C)C)c2c1 (configuration not stated)	·	83	·	–
Cc1cc2ncn(/N=C/c3ccc([N+](=O)[O-])s3)c2cc1C	–	–	–	–
O=C(Nc1ccc2snnc2c1)N1CCCCC1	–	?	–	–
Oc1ccc(/C=N/Nc2nc(-c3cccnc3)nc3ccccc23)c(O)c1	–	–	30	–
COCCN(CCOC)C(=O)c1ccc(CSc2nc3ccccc3s2)cc1	–	92	–	–
CCOc1ccc(N2C(=O)c3cccnc3C2=O)cc1	–	–	–	–
COCCC(=O)N(Cc1ccc2c(c1)OCO2)C(C(=O)NC1CCCCC1)c1ccncc1 (configuration not stated)	–	–	30.0	–
Cc1cccc(OCc2nnc(SCC(=O)Nc3ncc(C)s3)o2)c1	–	–	31.4	–
Clc1cc(Cl)cc(C2=NC(Cc3ccccc3)CO2)c1 (configuration not stated)	–	–	·	–
CCOC(=O)c1c(C)nc2cc(C)ccn12	14	–	–	–
O=C(Nc1ccc(Oc2ccc(Br)cc2)cc1)C1=CC=CN2CCS(=O)(=O)N=C12	·	–	·	–
O=C(NNS(=O)(=O)c1ccc(F)cc1)c1ccccc1	–	–	–	–
Cc1ccc(C(=O)Nc2cc3[nH]c(=O)oc3cc2C)cc1	–	–	–	303.0
